In the library only some 2.4% were active in any assay of this set; here they are far more common.
D2 ag-1 = human D2 receptor agonism in beta-arrestin assay | AID 624465 | activation, % (test concentration not listed) | hit rate 0.084% among 360,000 | P14416 | DiscoveRx PathHunter D2 beta-arrestin, luminescence, 90 min; 100% = 57 uM dopamine signal; in the data active = activation above about 40%; inconclusive = between about 15% and that limit
Target sequence (P14416 whole entry, looked up): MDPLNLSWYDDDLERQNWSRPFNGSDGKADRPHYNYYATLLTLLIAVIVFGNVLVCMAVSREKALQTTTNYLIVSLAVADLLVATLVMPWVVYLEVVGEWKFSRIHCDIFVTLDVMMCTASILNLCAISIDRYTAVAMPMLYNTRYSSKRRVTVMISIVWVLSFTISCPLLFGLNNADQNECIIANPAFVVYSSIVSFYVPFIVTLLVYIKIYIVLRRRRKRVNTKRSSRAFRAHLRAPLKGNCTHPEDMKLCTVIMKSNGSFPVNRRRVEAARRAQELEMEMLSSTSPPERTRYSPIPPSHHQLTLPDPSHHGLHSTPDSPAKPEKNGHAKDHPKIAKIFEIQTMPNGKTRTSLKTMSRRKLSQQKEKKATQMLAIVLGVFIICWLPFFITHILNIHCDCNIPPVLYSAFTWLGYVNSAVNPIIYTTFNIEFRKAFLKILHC
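Agonist mode: compounds alone added to overnight-plated D2 PathHunter cells for 90 min at 37 C, with 57 uM final dopamine (EC100) defining full response. Beta-arrestin recruitment detected by chemiluminescent reagent, read after 1 h at ambient temperature.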
D2 antagonist = antagonists of human D2 dopamine receptor; P14416; HEK293 TREx D2 cells, calcium flux, dopamine EC80; inhibition, % at 10 µM; hit rate 2% among 340,000; AID 485344; in the data active = inhibition above about 30%; inactive = below that, where a call was filed; also: 0% is about no effect
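Dopamine at EC80 is the agonist stimulus; test compounds precede it by 180 s. Calcium flux read kinetically in a force-coupled, inducible HEK293 T-REx D2 cell line.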
D2 PAM-1 = positive allosteric modulators of human D2 dopamine receptor | HEK293 T-REx D2, calcium flux, EC20 dopamine potentiation | potentiation, % at 10 µM | hit rate 0.34% among 340,000;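 active = potentiation over 3 SD above the plate norm, cut at about 30% in these data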; also: 0% is about no effect
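Using a no-wash calcium dye in inducible, force-coupled HEK293 Trex cells expressing D2, we tracked fluorescence each second for 180 s after compound, then for 180 s after EC20 dopamine to detect augmented signalling.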
D2 ag-2 = agonists of human D2 dopamine receptor | P14416 | hit rate 0.53% among 340,000 | AID 485358 | activation, % at 2 µM | HEK293 T-REx D2 cells, calcium flux agonist mode;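 active = activation over 3 SD above normal in the single-dose calcium agonist read, cut at about 30% in these data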; also: 0% is about no effect
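Calcium-flux readout, 1 cycle/sec over 180 s following compound pin transfer, in inducible HEK293 Trex D2 cells (force-coupled); dopamine controls included. Positive calcium responses during this window marked compounds as potential agonists.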
D2 PAM-2 = potentiates the human D2 dopamine receptor allosterically; DiscoveRx D2 beta-arrestin cells, luminescence, 90 min; 100% = 57 uM dopamine signal; potentiation, % (test concentration not listed); hit rate 0.23% among 360,000; in the data active = potentiation above about 50%; inconclusive = mostly about 30% to 49%
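PathHunter beta-arrestin assay in DiscoveRx D2 cells. Compounds were added with an EC20 of dopamine (50 nM final) for 90 min at 37 deg C. Luminescence was read 1 h after detection reagent, with 57 uM dopamine as the EC100 control.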
Numbers without * were called inactive; ? = inconclusive; · = not tested or not shown.

SMILES	D2 ag-1	D2 antagonist	D2 PAM-1	D2 ag-2	D2 PAM-2
O=S(=O)(NCC(c1ccco1)N1CCN(c2ccc(F)cc2)CC1)c1cc(F)ccc1F (configuration not stated)	·	·	7	1	·
CS(=O)(=O)N1CCc2cc(C(=O)O)ccc21	-1	0	31*	-1	1
COc1ccc(/C=C/C(=O)Nc2cccc(F)c2)cc1S(=O)(=O)N1CCOCC1	0	56*	6	2	-1
CCCCCCCC/C=C\CCCCCCCC(=O)NCCO	-3	12	4	1	-7
O=C(Nc1ccc(Cl)c(C(=O)N2CCOCC2)c1)c1ccccc1	-8	18	52*	0	-3
CC(C)(Oc1ccc(Cl)cc1)C(=O)Nc1nc2ccc(S(C)(=O)=O)cc2s1	·	·	9	1	·
COCCNC(=S)N(CCc1c(C)[nH]c2ccc(F)cc12)Cc1cccs1	-1	30*	-1	2	-12
Cc1c(N2C(=O)c3ccc(Br)cc3C2=O)c(=O)n(-c2ccccc2)n1C	2	-6	19	0	12
O=C(Oc1cccc(Oc2ccccc2)c1)N1CCOCC1	0	41*	7	-1	-5
NS(=O)(=O)c1ccc(NC(=O)/C=C/c2cccc(Cl)c2)cc1	6	35*	-11	0	-10
Cc1oc2c(c(C)cc3oc(=O)c(CC(=O)NCCc4ccccc4)c(C)c32)c1C	·	·	11	1	·
Cc1ccc(CN(C(=O)c2ccc(F)cc2)c2ccccn2)o1	·	·	-10	1	·
COc1ccc(-c2nnc(NC(=O)C(C)C)s2)c(OC)c1	-1	10	36*	1	-5
Cn1c(N)c(C(=O)CSc2nnnn2-c2ccccc2)c(=O)n(C)c1=O	2	39*	-13	7	1
CCC1CCc2sc(C(=O)O)cc2C1 (configuration not stated)	-1	-15	7	0	-3
C(/C=C/c1ccccc1)=N/N1CCN(c2ccccc2)CC1	-1	-25	9	1	-8
O=C(CCn1c(=O)c2ccccc2n(Cc2ccc(F)cc2Cl)c1=O)NCc1ccc2c(c1)OCO2	·	·	14	-1	·
CCn1cc(C(=O)OCc2ccccc2)c(=O)c2ccc(C)nc21	-3	-5	-4	0	-23
COc1ccc(NC(=O)N2CCC(C(=O)c3ccc(F)cc3)CC2)cc1	1	-15	8	0	-15
CN(C(=O)COC(=O)c1cc(F)c(F)cc1Cl)c1ccccc1	3	32*	-1	-1	-5
CC(C)(C)NC(=O)C(c1ccncc1)N(C(=O)c1csnn1)c1ccccc1 (configuration not stated)	-3	-14	-1	0	-10
O=c1c(Cc2ccc(F)cc2)c(O)ccn1Cc1ccc(Cl)cc1Cl	-2	44*	9	3	-1
CCN1/C(=C/C=C/c2sc3ccccc3[n+]2CC)Sc2ccccc21	-7	·	·	·	-23
Cc1cccc(-n2c(=O)c3ccccc3n(Cc3ccc(F)cc3)c2=O)c1	·	·	19	-1	·
CCOC(=O)c1cnn(CCOC(=O)c2ccc(F)cc2)c1NC(=O)c1ccc(F)cc1	1	-5	-1	0	3
SMILES	D2 ag-1	D2 antagonist	D2 PAM-1	D2 ag-2	D2 PAM-2
CCCOC(=O)c1cccc(NC(=O)COc2ccc([N+](=O)[O-])cc2)c1	-3	33*	-22	-1	-20
CC(C)Oc1ccc(CNC(=O)C2=Cc3ccccc3OC2)cc1	·	·	11	-1	·
Cc1ccc(C)c(CN2C(=O)c3ccccc3S(=O)c3ccc(C(=O)N4CCCCC4)cc32)c1 (configuration not stated)	·	·	12	·	·
CCOC(=O)N1CCN(Cc2ccc(O)c3ncccc23)CC1	4	2	-2	24	-2
CCc1ccc(C2CC(c3ccccc3)Nc3nc(N)nn32)cc1 (configuration not stated)	7	-13	11	0	3
CN=c1scc(C)n1/N=C/c1cc(Br)c(O)c(OC)c1	1	-31	-4	1	5
COC(=O)c1cc(C(=O)c2ccc(Cl)cc2Cl)cn1C	-1	1	38*	1	10
Nc1nonc1-c1nc2ccccc2n1CC(=O)N1CCCCC1	-4	-9	-7	-1	-10
CCSc1nnc(NC(=O)c2csc3c2CCC(C)C3)s1 (configuration not stated)	0	·	·	·	1
CCc1ccc(N2CC(C(=O)Nc3nc4ccc(S(C)(=O)=O)cc4s3)CC2=O)cc1 (configuration not stated)	-2	37*	-11	0	-3
O=C(Nc1cnn(Cc2c(Cl)cccc2Cl)c1)C(c1ccccc1)c1ccccc1	-1	16	33*	0	1
Cc1ccc(CN2CCC(C(=O)c3ccc(F)cc3)CC2)cc1	-7	·	·	·	-26
Cc1ccc(S(=O)(=O)N2CCN(C(=O)C(C)Cn3nc(C)c(C)c3C)CC2)cc1 (configuration not stated)	-1	11	-7	1	2
CC(=O)Cn1c(CN2CCCC2)nc2ccccc2c1=O	-5	35*	-4	1	-6
O=C(Nc1c(C(=O)N2CCCCC2)cnn1-c1ccccc1)c1ccccc1F	-3	-16	1	1	-9
CC(C)(C)c1ccc(OC(=O)N2CCOCC2)cc1	3	32*	-5	0	-3
COc1ccc(CC(C)N2CCN(c3ccccc3OC)CC2)cc1OC (configuration not stated)	-2	89*	-25	22	-16
CCOC(=O)c1cnc(-n2nc(C)cc2C)nc1Nc1ccccc1OC	·	6	9	0	·
Cc1ccc(-c2cc(C(=O)Nc3cc([N+](=O)[O-])ccc3C)no2)cc1F	·	·	1	-1	·
CCOC(=O)c1ccccc1NC(=O)N(Cc1ccco1)C1CCN(C(C)=O)CC1	·	·	-9	-2	·
O=C1COc2ccc(C(=O)COC(=O)c3ccc(Cl)cc3[N+](=O)[O-])cc2N1	?	9	-1	0	52*
COCCCn1c(N)c(-c2nc3ccccc3n2C)c2nc3ccccc3nc21	0	14	-10	39*	-4
COc1ccc(CCNC(=O)CCCn2c(=O)c3ccccc3n(CC(=O)Nc3ccccc3C)c2=O)cc1OC	·	·	-7	-1	·
Cc1nc2ccccc2n1CC(O)COC1CCCCC1 (configuration not stated)	1	32*	-13	0	3
Cc1nn(C)c2c1c(-c1ccccc1)cc(=O)n2Cc1ccc(F)cc1	·	·	-1	-1	·
CCCCCC(C)NC(=O)c1ccoc1C (configuration not stated)	-3	40*	-14	0	-2
NC(=O)c1nsc(C(=O)N(CC(=O)NCc2ccco2)c2ccccc2F)c1N	-3	8	33*	0	-4
Cc1oc(-c2ccccc2Cl)nc1CSc1nc2c(c(=O)[nH]1)CCC2	14	35*	5	0	9
